Laboratory results reported in the supplement of paper PMC6555819.

Tests used:
Assay in all cases: PBM binding z-score (relative to random genomic background probes); higher = stronger binding; sequences stand for … in GC…GCGATTGACAGCGTAGAATGAAGG
[1] = system: RARb homodimer (NR concentration 270 nM)
In short: (§1)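 On custom Agilent 4×180K arrays, double-stranded probes with 34-nt variable regions carried direct-repeat seeds, single-nucleotide variants, half-site ablations or random human genomic background. Ligand-free nuclear receptor dimers were applied for 1 h, and binding was read with antibodies against each partner (one per run). Binding z-scores come from regression-normalized fluorescence, with the random background probes as reference.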

[2] = system: RARg:RXRa (NR concentration 270 nM, RXRa partner concentration 90 nM)
In short: as §1

[3] = system: RARg homodimer (NR concentration 270 nM)
In short: as §1

[4] = system: RXRa DBDmut IVT, anti-RXR (DBD mutation: RXRa K156A/R161A, NR concentration 90 nM)
In short: as §1

[5] = system: RXRa homodimer (NR concentration 180 nM)
In short: as §1

[6] = system: THRa:RXRa (NR concentration 90 nM, RXRa partner concentration 90 nM)
In short: as §1

[7] = system: THRa homodimer (NR concentration 90 nM)
In short: as §1

[8] = system: VDR:RXRa (NR concentration 270 nM, RXRa partner concentration 90 nM)
In short: as §1

[9] = system: VDR homodimer (NR concentration 270 nM)
In short: as §1

| Sequence | PBM binding z-score [1] | PBM binding z-score [2] | PBM binding z-score [3] | PBM binding z-score [4] | PBM binding z-score [5] | PBM binding z-score [6] | PBM binding z-score [7] | PBM binding z-score [8] | PBM binding z-score [9] |
| --- | --- | --- | --- | --- | --- | --- | --- | --- | --- |
| GCGACTGGCGCATCAGCAGGTTACCATAACTTAA | -0.252 | -0.477 | -0.547 | -0.402 | -0.293 | -0.328 | -0.551 | -0.625 | -0.6 |
| CTACCAAGGTGAAGAAGGTCGTTGATTACTATTC | 1.74 | 1.35 | 1.07 | 0.727 | 1.34 | 2.13 | 0.885 | 4.25 | 1.34 |
| GTTATTAGTTGAAAGGGCAACCGAATGATTCTCG | 2.41 | 1.75 | 1.95 | 1.16 | 1.64 | 1.18 | 0.669 | 1.24 | 1.55 |
| TCTAGTTGGCCACGGAGGTCACACACGACGGGTA | 3.85 | 3.98 | 3.67 | 0.683 | 4.31 | 3.48 | 2.53 | 3.97 | 1.99 |
| CCTATTAGTTGACCATAAAGGCAACCGAAGCTCG | 0.622 | 0.557 | 0.504 | 0.578 | 0.337 | 0.39 | 0.543 | 0.841 | 0.626 |
| CGAACTGGGTCAAGGACAGTGAATCTCCGCACGC | 2.55 | 3.53 | 3.36 | 0.955 | 2.54 | 2.76 | 1.56 | 1.46 | 0.325 |
| TTTATTAGTTGATTAGGGCAACCGAAACAGCGGA | 0.918 | 0.811 | 0.769 | 0.442 | 0.586 | 0.999 | 0.89 | 0.643 | 0.951 |
| GTACCAAGGTGAATAGCTCGTTGATGAGTAGGCG | 0.121 | 0.285 | 0.489 | -0.348 | 0.453 | 1.15 | 0.236 | -0.223 | -0.63 |
| CCGACTGGGGCAAAGTTTACCATACTCAGTACGA | 0.876 | 1.01 | 1.06 | 1.29 | 0.757 | 0.304 | -0.108 | 0.062 | 0.435 |
| AGAACGAGGGCAATGAGCTGATAGCACGGGTGGC | 0.707 | 1.15 | 1.22 | 1.19 | 0.871 | 0.598 | -0.379 | -0.0572 | 0.597 |
| CCTATTAGTTGACCATAAGTGCAACCGAAGCTCG | 1.59 | 0.741 | 0.841 | 1.18 | 0.751 | 0.954 | 1.18 | 1.31 | 1.81 |
| GCGGCTAGGTCAGGTTGGTCAGCTAACGGGTACG | 2.8 | 2.47 | 3.36 | 0.271 | 1.07 | 1.85 | 0.788 | 0.482 | 0.247 |
| CGAACTAGGTCATTGACATGACAGTGAATAGTAA | 2.55 | 3.68 | 4.2 | 2.17 | 2.84 | 2.68 | 0.792 | 2.16 | 1.36 |
| CGTCCAAGGTCATAGGAGGTCTGTGAAGACAGAT | 3.75 | 5.85 | 5.79 | 3.7 | 6.11 | 4.63 | 2.24 | 4.72 | 2.81 |
| CTACCAAGGTGATCAAGGTCGTTGATTACTATTC | 1.47 | 0.906 | 0.808 | 1.42 | 1.11 | 2.71 | 1.55 | 5.3 | 2.33 |
| TCAGACAGGTGAACGTAACTCAGGTACGCAGTCG | 0.813 | 0.793 | 0.768 | 0.94 | 1.32 | 0.679 | 0.264 | 0.682 | 0.361 |
| CGTACAAGGTCAAGGTCAGTGAAAGAGACTCGAA | 5.35 | 6.85 | 7.48 | 3.82 | 6.83 | 4.45 | 3.84 | 4.98 | 3.49 |
| CCTCGGAGGACACAAGGTCAGAGCTGTCCGCTTT | 3.68 | 3.85 | 3.74 | 0.757 | 2.07 | 3.65 | 1.57 | 1.88 | 0.992 |
| ACAGACAGGTGAGTGAAGGTAACGCAGCTGGACG | 0.215 | 0.259 | 0.522 | -0.546 | 0.362 | 1.83 | -0.423 | -0.28 | -0.319 |
| GGGACTGGGGCAAAGCAGGTTACCATAAGGTTGG | 1.75 | 0.941 | 0.994 | -1.03 | 0.55 | 3.3 | 1.32 | 0.732 | 0.624 |
| CCGACTGGCGCATAAGGTTACCATAAGCCAGCCC | 0.729 | 0.235 | 0.126 | -0.135 | 0.736 | 2.26 | 1.56 | -0.0103 | 0.005 |
| CGAACTAGGTCATCCAGGACAGTGATTACATTGA | 1.77 | 4.03 | 5.13 | 2.49 | 3.37 | 3.68 | 2.14 | 4.57 | 2.32 |
| ATCGAAAGGTCGTGAGGTGAGTATACAGAAAGGC | 3.07 | 4.69 | 3.9 | 1.42 | 4.97 | 3.45 | 1.47 | 3.69 | 1.09 |
| CCTAGTTGGTCAAGGTTACACACGCTATAGGTAC | 2.15 | 1.49 | 1.86 | 1.24 | 1.48 | 2.16 | 1.78 | 1.5 | 1.42 |
| TCTCGGAGGACACGATAGGTCAGAGCTCGACATC | 3.02 | 2.49 | 3.18 | 0.695 | 1.43 | 2.47 | 0.393 | 0.769 | 0.242 |
| CCTAGTTGATCAGGAGGTCACACACCGGATATGA | 3.89 | 4.82 | 3.78 | 1.4 | 4.41 | 3.6 | 2.51 | 4.08 | 3.06 |

| Sequence | PBM binding z-score [1] | PBM binding z-score [2] | PBM binding z-score [3] | PBM binding z-score [4] | PBM binding z-score [5] | PBM binding z-score [6] | PBM binding z-score [7] | PBM binding z-score [8] | PBM binding z-score [9] |
| --- | --- | --- | --- | --- | --- | --- | --- | --- | --- |
| GCTGCTAGGTCAGGTTGGTGAGCTAACGGGTACG | 2.33 | 2.37 | 3.34 | 0.361 | 1.05 | 1.76 | 0.218 | 0.141 | 0.0347 |
| TCATATAGGTAAATGCTAGGTGCAAGTCCGATCT | -0.219 | 0.325 | 0.13 | 1.51 | 0.838 | 0.121 | 0.135 | 0.809 | 0.597 |
| GATACAGGGTCAAGGCCAAAGTACGCGTATTGAT | 3.82 | 5.66 | 5.29 | 2.45 | 6.07 | 3.76 | 1.43 | 4.44 | 2.52 |
| TCTAGTTGGTCAAAGATCACACACTCGAAATGCG | 0.919 | 1.57 | 0.992 | 1.48 | 1.61 | 0.536 | 0.263 | 1.29 | 0.452 |
| AATACAGGGTCATCGTGGGCCAGAGTACGCACAG | 3.78 | 5.59 | 4.97 | 3.19 | 6.45 | 4.44 | 1.46 | 5.18 | 3.9 |
| GCTAGCAGGCCATTTGGGGCACTCAATGACGGGC | -0.0146 | -0.154 | 0.3 | -0.299 | -0.112 | 0.771 | -0.695 | -0.555 | -0.274 |
| TATACAGGGTAAAAGGCCAGAGTACGAATGTCGA | 1.6 | 1.56 | 1.59 | -0.337 | 1.11 | 0.651 | -0.663 | 0.433 | 0.418 |
| CCTACTGGGCCTTTCAGAGGTCATTGATCATATG | 3.64 | 3.43 | 2.71 | 0.749 | 3.84 | 3.04 | 1.36 | 3.36 | 2.8 |
| CATACAGGGTCAGGTAGGCCAGAGTAGGGACGGC | 3 | 4.2 | 4.14 | 0.816 | 4.12 | 2.93 | 0.964 | 3.35 | 1.14 |
| TCTCGGAGAACACGAAGGTCAGAGCTTTCCAGAG | 2.86 | 1.7 | 1.58 | 0.25 | 1.61 | 1.18 | -0.552 | 0.885 | -0.097 |
| TCATATAGGTAAAAGGTGAAACTCGGTGTGGTAA | 2.15 | 2.48 | 1.17 | 1.9 | 3.81 | 2.16 | 0.677 | 2.04 | 0.686 |
| CCTGCTAGGTAATGGTCAGCTAATCTACAGTATG | 0.105 | -0.00382 | 0.0688 | -0.0204 | -0.388 | -0.173 | -0.275 | -0.407 | -0.364 |
| TCTAGCAGGCAAGAGGGTCACTCAAGAGGTACGG | 2.42 | 2.15 | 1.93 | -0.113 | 2.5 | 1.47 | -0.453 | 2.01 | 0.595 |
| ATTCAAAGTTCATCTAGGTAACGTAAGATATGCT | 3.89 | 5.29 | 5.82 | 4.6 | 4.46 | 3.13 | 0.475 | 4.93 | 4.9 |
| ATCTCCAGGTAACAAGTTCAGTGAAAGAGAGGAC | 2.16 | 1.92 | 1.39 | 0.944 | 1.12 | 1.96 | 1.49 | 2.42 | 3.33 |
| TCTAGCAGGCCAGAGGGTCAATCAAGAGGTACGG | 2.63 | 2.97 | 2.14 | -0.246 | 2.87 | 1.62 | -0.729 | 1.6 | 0.802 |
| GGAACGAGGGCATTCGAGTTGATTGCATGGCGAT | 0.671 | 1.07 | 1.15 | 3.28 | 0.842 | 3.52 | -0.335 | 3.81 | 3.28 |
| TCTATTAGTTGAAGGGCAACCCACGAGTCCGTTT | 1.55 | 0.894 | 0.882 | 1.69 | 0.809 | 0.474 | 0.28 | 1.1 | 1.81 |
| GCAGACAGGTGAAACGGAGGTAACTCAGGGTGGC | 0.345 | 1.4 | 0.25 | -0.66 | 0.757 | 1.83 | -0.0224 | -0.2 | -0.566 |
| AGAATGAGGTGAAGATCAGGGAAACAGAATACAT | 0.949 | 1.15 | 1.09 | -0.551 | 1.05 | 2.77 | 1.32 | 0.178 | 0.103 |
| AGTCAAAGTTCAACTAGGTAACGTAAGATATGCT | 3.9 | 5.82 | 6.57 | 4.34 | 4.89 | 3 | 0.196 | 4.61 | 4.09 |
| AATACAGGGTCTCTAGGCCAGAGTAGGTACGAAT | 0.256 | 0.0798 | 0.292 | -0.254 | -0.15 | 0.0248 | -0.0749 | -0.299 | 0.143 |
| TAGCCCAGGTCATGGGCCAGTATACCACGCGAAC | 2.61 | 4.42 | 4.43 | 0.576 | 4.06 | 3.69 | 2.3 | 2.64 | 1.08 |
| ACAGACAGGTGATGAAGGTAACACAGGCTATCAT | 0.929 | 0.674 | 0.747 | -0.108 | 0.817 | 0.695 | 0.246 | 0.561 | 0.22 |
| CCTTACGGGTCACTCCAGGTTAAAGCATCGGAGT | 3.23 | 4.68 | 4.54 | 1.13 | 4.65 | 5.26 | 0.483 | 4.34 | 1.41 |
| GATACAGGGTCAGCTAGAGGCCAGATTATGGAAA | 3.59 | 6.4 | 4.49 | 1.25 | 4.05 | 3.2 | 0.619 | 3.57 | 0.715 |
